Inconclusive results are not listed. A call without a number means that no potency is given here. Activity calls are given as the source filed them. Calls come from the whole dose curve; as a rule, active = well fitted cell-killing curve with a large enough effect; inconclusive = small, poorly fitted or top-dose-only effect, or effect the other way; inactive = no such curve, though single readings can be large or run the other way.
Assay: qHTS of pediatric cancer cell lines to identify multiple opportunities for drug repurposing: Confirmatory screen for NB-EBc1 cells (AID 1347115);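 note: cells exposed to compound for 48 h before the viability read; nearly all actives have a fitted effect of over 45% in size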
Conditions: NB-EBc1 neuroblastoma cells, viability (cytotoxicity); series mostly up to 45.9 µM
Source text: Drug repurposing or repositioning has been offered as a strategy for drug development in oncology programs. This approach has special potential for childhood cancers and other rare or orphan diseases, where the expected return on new drug development has been a disincentive to pharmaceuticals.
In this project we exploit the poly-pharmacology of drugs to discover new indications via phenotypic screening of a panel of 19 well-characterized cell lines derived from solid tumors seen in children and adolescents. The goal is to identify approved drugs with previously unrecognized anticancer properties that has the potential to reveal new mechanisms and biological processes involved in carcinogenesis or drug resistance. We employed a titration-based paradigm (quantitative high-throughput screening or qHTS), where all compounds were tested at multiple concentrations for their effect on cell viability. Concentration-response curves (CRCs) were derived directly from the primary screen, and both potency and efficacy values were used to identify compounds with robust bioactivity profiles. We screened the NIH Chemical Genomics Center (NCGC) Pharmaceutical Collection (NPC) and Mechanism Interrogation Plate (MIPE) small molecule collections of approved and investigational compounds against these cell lines; and measured metabolically active cells after 48 hours of compound treatment as a proxy for cell viability.
Assay Submitter: Nathalia J. Martinez, National Center for Advancing Translational Sciences, National Institutes of Health, Rockville, MD, USA; email: natalia.martinez@nih.gov
[1] Shen, M et al. Quantitative high-throughput phenotypic screening of pediatric cancer cell lines identifies multiple opportunities for drug repurposing. Oncotarget 2017 Dec 19;9(4):4758-4772. PMID 29435139.
The cells were obtained from University of North Carolina (UNC), Pediatric Preclinical Testing Program (PPT), and Coriell Institute (CI).
qHTS cell viability assay:
Cells were assayed in growth media at a density of 500-1,000 cells/well. Five microliters of cells were dispensed into 1,536-well, white, solid-bottom, TC-treated plates (Greiner Bio One) using a multidrop dispenser and incubated at 37 degrees C, 5% CO2, under a humidified atmosphere for 5 hours. Twenty-three nanoliters of compounds and controls (neutral control DMSO or positive control bortezomib at final concentration of 2.3 µM) were subsequently transferred by Kalypsys pintool. For primary screens, the MIPE collection was tested at 11-point dilutions (final concentrations range from 0.78 nM to 46 µM) and the NPC collection at 8-point dilutions (final concentrations range from 0.59 nM to 46 µM). Compounds tested in follow-up screens were assayed at 11-point dilutions. Cells were incubated for 48 hours, followed by addition of 3 µL of CellTiter-Glo (Promega). After a 15 min incubation at room temperature, samples were analyzed for luminescence intensity using a ViewLux High-throughput CCD imager equipped with clear filters.
Potency is the fitted concentration of half-maximal effect.

| SMILES | Potency |
| --- | --- |
| COc1ccc2c(C(=O)c3ccc(Cl)cc3)c(C)n(CC(=O)O)c2c1 | inactive |
| ClC1=C(Cl)C2(Cl)C(CBr)CC1(Cl)C2(Cl)Cl (configuration not stated) | inactive |
| COC(=O)C1=CCCN(C)C1 | inactive |
| O=C(O)Cc1ccccc1 | inactive |
| CC1Sc2c(C(=O)O)c(=O)c3cc(F)c(N4CCNCC4)cc3n21 (configuration not stated) | inactive |
| Cc1ccc([N+](=O)[O-])[c]2c1[O][Hg]2 | 2930 nM (active) |
| CN(C)C(=S)SSC(=S)N(C)C | 928 nM (active) |
| CCCCCCCCC(=O)NCc1ccc(O)c(OC)c1 | inactive |
| CC[n+]1c(-c2ccccc2)c2cc(N)ccc2c2ccc(N)cc21 | 5220 nM (active) |
| CCc1ccc(C2CCNCC2)cc1 | inactive |
| C[C@@H]1O[C@@H](O[C@@H]2C=C3CC[C@@H]4[C@H](CC[C@]5(C)[C@@H](c6ccc(=O)oc6)CC[C@]45O)[C@@]3(C)CC2)[C@H](O)[C@H](O)[C@H]1O | 29.3 nM (active) |
| CN1[C@@H]2CC[C@H]1CC(OC(=O)c1cc(Cl)cc(Cl)c1)C2 (some centres not stated) | inactive |
